# PubChem BioAssay AID602441 (National Center for Advancing Translational Sciences (NCATS), 2012)
# The whole screen tested about 1,300 compounds, of which fewer than 10 were called active. Roughly 9% stayed inconclusive and do not appear here. Only a sample is shown. Unmarked numbers belong to inactive results. The call rests on the fitted dose curve; in most records, active means well fitted curve in the direction sought with a large enough effect; inconclusive means small, poorly fitted or top-dose-only effect, or another doubt; inactive means no such curve, though single readings can be large or run the other way.
# Experiment: qHTS for antagonists of the Thyroid Stimulation Hormone Receptor: Hit Validation in Parental Cell Line; further: 0% is about no effect
# Conditions: parental HEK293 cells lacking TSHR, counter-screen; series mostly up to 56.9 µM; activity change, negative = inhibition: at the top concentration
# Source text: The thyroid-stimulating hormone receptor (TSHR) is a member of the 7 trans-membrane-spanning receptor (7TMR) family of cell surface receptors. TSHR-mediated hyperthyroidism is important in thyroid pathology. The development of small molecule antagonists of TSHR may lead to therapeutic approaches for TSHR-mediated hyperthyroidism caused by constitutively activating mutations or stimulating auto-antibodies associated with Graves' disease. Graves' disease is the leading cause of hyperthyroidism and is caused by autoantibodies that stimulate TSHR (TsAbs) causing thyroid growth and unregulated overproduction of thyroid hormones and existing treatments have liabilities (agranulocytosis). In addition, TSHRs are known to be expressed in multiple extrathyroidal tissues including bone, brain, kidney, testis, fat and cells of the immune system but the role of the TSHR in these tissues is not clear. Therefore, TSHR antagonists/inverse agonists could be used as probes of extrathyroidal TSHR function. Finally, TSHR inverse agonists, which are a subclass of antagonists that inhibit agonist-independent (or basal or constitutive) TSHR signaling, could be used to inhibit TSH-independent signaling in patients with recurrent or metastatic thyroid cancer who are receiving thyroid hormone to suppress TSH.
# In collaboration between scientist from the NCGC and the NIDDK, a miniaturized HTRF high-throughput screen was developed. It's a cell based assay, where an anti cAMP antibody contains a fluorescent cryptate tag (excitation 337 nm; emission 620 nm) and the acceptor is cAMP-d2 (excitation 620 nm; emission 665 nm). When antibody and cAMP-d2 interact and are excited by a 337 nm light, a FRET occurs resulting in emission at 665 nm. The assay is competition between cAMP-d2 and cAMP (from the cell lysate). The homogeneous protocol allows for one step dispense after stimulation that is automation friendly. This is a hit validation assay in a counterscreen using parental HEK 293 cells lines.
# NIH Chemical Genomics Center [NCGC]
# NIH Molecular Libraries Probe Centers Network [MLPCN]
# Assay Provider: Marvin Gershengorn, NIDDK
# An anti cAMP antibody contains a fluorescent cryptate tag (excitation 337 nm; emission 620 nm) and the acceptor is cAMP-d2 (excitation 620 nm; emission 665 nm). When antibody and cAMP-d2 interact and are excited by a 337 nm light, a FRET occurs resulting in emission at 665 nm. The assay is competition between cAMP-d2 and cAMP (from the cell lysate). The homogeneous protocol allows for one step dispense after stimulation that is automation friendly. This assay uses parental HEK-EM 293 cells
row,Structure (SMILES),"activity change, negative = inhibition [%]"
1,COc1ccc(C(=O)c2ccccc2)c2c(O)ccc(C(=O)c3ccccc3)c12,-1.57
2,Cc1ccc(C2(c3ccc(C)cc3)CC2C(=O)Nc2ccc([N+](=O)[O-])cc2O)cc1 (stereo not given),-4.43
3,Cc1ccc(NC(=O)c2ccccc2NS(=O)(=O)c2ccc(F)cc2)cc1S(=O)(=O)N1CCCCC1,-5.23
4,O=S(=O)(NCc1csc(-c2ccccc2)n1)c1ccc(Cl)s1,3.27
5,Cc1ccc(S(=O)(=O)/N=C2/NC(=O)/C(=C\c3cc(Br)cc(Br)c3O)S2)cc1,3.98
6,Cc1ccc(C(=O)COC(=O)CCN2C(=O)C3C4CCC(C4)C3C2=O)cc1[N+](=O)[O-] (stereo not given),0.395
7,COc1cc(/C=N/Nc2ccc(C(=O)O)cc2)ccc1O,-5.88
8,O=C(Nc1ccc(N=Nc2ccccc2)cc1)c1ccccc1Cl,-5.44
9,COc1cccc(COc2cc3ccccc3nc2C)c1,1.35
10,COc1ccc(CNC(=O)C(c2ccco2)N(C(=O)c2snc(C(N)=O)c2N)c2cccc(OC)c2)cc1 (stereo not given),1.19
11,CCOC(=O)c1c(NC(=O)/C=C/C(=O)O)sc(C)c1-c1ccc(F)cc1,1.17
12,Cc1ccc(C)c(S(=O)(=O)N2CCN(C(=O)C3CCN(c4ncnc5sc(C)c(C)c45)CC3)CC2)c1,-5.61
13,C=CC[C@H](CC(=O)N(CCO)Cc1ccccc1)C(=O)N[C@H](COC(=O)[C@@H](CC=C)Cc1ccc(F)cc1)C(C)(C)C,0.0369
14,CC(=O)c1c(C)[nH]c(C(=O)COc2cc(C)ccc2C(C)C)c1C,0.826
15,O=c1cc(C(F)(F)F)[nH]c2ccc(OC(F)(F)F)cc12,4.01
16,Cc1ccc(/C=C/C(=O)Nc2ccc(Oc3ccccc3)cc2)o1,-2.86
17,CCCC(=O)N(C1CC(C)C(C#N)(C#N)C1(C#N)C#N)N(C)C (stereo not given),-9.26
18,O=c1c2ccccc2nnn1CSc1nnc(-c2cccs2)n1Cc1ccccc1,-0.787
19,O=C(/C=C/c1ccc(Cl)cc1Cl)NCCSCc1ccccc1,-4.87
20,O=C(NCC1CCCN(C(=O)c2cccc(C(F)(F)F)c2)C1)c1ccc(F)cc1 (stereo not given),5.15
21,COc1ccc(-c2csc3ncnc(N4CCN(S(=O)(=O)c5cccs5)CC4)c23)cc1,0.325
22,COc1ccc(S(=O)(=O)N2CCN(c3cccc(C)c3C)CC2)cc1,-1.34
23,O=[N+]([O-])c1ccc(NC(=S)NCCc2ccc(F)cc2)cc1,-7.64
24,Cc1ccc(Oc2cc(NC(=O)CCCn3nc([N+](=O)[O-])cc3C)cc([N+](=O)[O-])c2)cc1,-3.73
25,COc1ccccc1C(=O)COC(=O)/C=C/c1ccccc1,3.14

row,Structure (SMILES),"activity change, negative = inhibition [%]"
1,Nc1ncc(Br)cc1S(=O)(=O)Nc1cc(C(F)(F)F)cc(C(F)(F)F)c1,-4.31
2,Cc1ccc(-n2c(Cl)c(Cl)nc(Cl)c2=O)cc1,-20.4
3,CC1=C(OC(=O)c2ccccc2)C(C)(C)C(c2ccccc2)OC1=O (stereo not given),3.91
4,O=S(=O)(c1ccc(Cl)cc1)N1CCN(c2ncnc3sccc23)CC1,-4.26
5,CSc1cccc(NC(=O)C2CCCN(S(=O)(=O)c3ccc(F)cc3)C2)c1 (stereo not given),-2.87
6,O=C(Nc1nnc(C(F)(F)F)s1)c1ccc(Br)s1,4.59
7,COc1ccc(C(=O)N2CCN(c3ccc([N+](=O)[O-])c(NCCc4ccc(OC)c(OC)c4)c3)CC2)cc1,-1.33
8,CC(C)(C)c1cc2nc3c(c(=O)n2[nH]1)CN(Cc1ccccc1)C3=O,-3.97
9,COc1ccc(C2=NS(=O)(=O)N(C)C(C(=O)Nc3ccc4c(c3)OCO4)=C2)cc1OC,-4.61
10,O=C1c2ccccc2C(=O)N1CCCCSc1nnnn1-c1ccccc1,2.18
11,CC(NC(=O)c1ccc([N+](=O)[O-])o1)C1CC2CCC1C2 (stereo not given),2.74
12,COCC1CCCCN1C(=O)C1CCN(c2nc(-c3ccccc3)nc3c2CCC3)CC1 (stereo not given),-0.886
13,O=C(Nc1ccn(Cc2ccccc2F)n1)c1ccc(COc2ccccc2Cl)cc1,-9.46
14,CCCC(=O)OCCNc1cc(Sc2nc3ccccc3[nH]2)c2nonc2c1[N+](=O)[O-],-7.55
15,O=C(Nc1ccc(Br)cc1)c1cccc(S(=O)(=O)Nc2cnc3ccccc3c2)c1,-3.55
16,Cc1cccc(N(C(=O)c2nsc(Cl)c2Cl)C(C(=O)NC2CCCC2)c2ccc(O)cc2)c1C (stereo not given),-4.34
17,COc1cccc(-c2nc(CS(=O)(=O)CC(=O)NC3CCCCCC3)c(C)o2)c1,-0.472
18,O=C(O)c1cccc(NC2=C(Cl)C(=O)c3ccccc3C2=O)c1,-14.8
19,O=S(=O)(Nc1cccnc1)c1cc(Cl)ccc1Cl,2.38
20,CCN(CC)S(=O)(=O)c1cccc(C(=O)/C=C2/N(C)c3ccccc3C2(C)C)c1,-8.84
21,Cc1sc(N/N=C/c2cccnc2)nc1-c1ccccc1,-1.97
22,CC(C)c1ccc(OCC(=O)Nc2cccc3c2CCCC3)cc1,4.59
23,CCCOc1ccc(-c2cc(C(=O)NCC3CCCO3)c3ccccc3n2)cc1 (stereo not given),4.51
24,Cc1ccc([N+](=O)[O-])cc1S(=O)(=O)Nc1ccc(-c2ccc(N3CCCC3)nn2)cc1,-5.81
25,COC(=O)c1ccc(/C(O)=C(\C#N)c2nc3ccccc3s2)cc1,-6.58

row,Structure (SMILES),"activity change, negative = inhibition [%]"
1,COc1ccc(C(=O)Nc2ccc(Cl)c(S(=O)(=O)Nc3ccccc3OC)c2)cc1,-5.92
2,CS(=O)(=O)c1ccc(C(=O)OCC(=O)NC(=O)C2CCCCC2)cc1[N+](=O)[O-],0.578
3,CC(Oc1ccc(Cl)cc1Cl)C(=O)Nc1cccnc1 (stereo not given),2.55
4,CCN(Cc1ccccc1)c1ccc(/C=N/NC(=O)c2cccc(S(=O)(=O)N3CCOCC3)c2)cc1,0.0222
5,CCCC(=O)Nc1cccn(Cc2ccccc2Br)c1=O,-0.796
6,Cc1cc(C)n(C(=O)/C(C#N)=N/Nc2cc(Cl)cc(Cl)c2)n1,0.0538
7,NS(=O)(=O)c1ccc(NCc2ccccc2OCc2ccccc2F)cc1,1.37
8,Cc1ccc(CSc2nnc(SCC(=O)N/N=C/c3c(C)nn(-c4ccccc4)c3C)s2)cc1,1.1
9,COc1ccc(NS(=O)(=O)c2cccc(NC(=O)C3=NN(c4ccccc4)C(=O)CC3)c2)cc1,-3.01
10,O=C(COC(=O)c1ccccc1SCC(=O)N1CCCC1)Nc1ccccc1,1.31
11,CCCOc1ccc(CSc2nc3ccccc3[nH]2)cc1,2.29
12,O=C(Nc1nc(-c2ccc(S(=O)(=O)N3CCCCCC3)cc2)cs1)c1ccccc1,-3.18
13,COc1ccc(NC(=O)/C(Cl)=C(/Cl)S(=O)(=O)Cc2ccccc2)cn1,-9.15
14,CC(CNC(=O)c1cc(COc2ccc3ncccc3c2)on1)c1ccccc1 (stereo not given),-3.81
15,Cc1cc(Br)ccc1OCC(=O)NC1CCCC1,3.22
16,C=CC(C)(C)c1c2occc2c(O)c2ccc(=O)oc12,-4.53
17,Cc1ccc(NC(=O)COc2cccc3c2OC(C)(C)C3)c(O)c1,-0.793
18,CCc1noc(C)c1C(=O)Oc1ccc(N(C)S(=O)(=O)c2ccc(C)cc2)cc1,0.572
19,CN(C)S(=O)(=O)Oc1cccc(C(=O)Nc2ccc(Cl)c(Cl)c2)c1,-6.85
20,O=C(Nc1cccc(S(=O)(=O)N2CCCCC2)c1)c1ccc2c(=O)n3c(nc2c1)CCCCC3,-8.03
21,Cc1occc1-c1nnc(SCC(=O)Nc2nc(C(C)(C)C)cs2)o1,0.133
22,CCCCc1c(C)nc2nc(SCc3ccc(Cl)cc3)[nH]n2c1=O,-0.616
23,N#C/C(=N/Nc1ccc(OC(F)(F)F)cc1)C(N)=S,-5.72
24,O=c1[nH]c(-c2ccccc2F)nc2c1sc(=S)n2Cc1ccccc1,-3.17
25,COc1ccc(CN(C)C(=O)COC(=O)c2cnc(Cl)c(Cl)c2)cc1,-0.479

row,Structure (SMILES),"activity change, negative = inhibition [%]"
1,Cc1ccccc1-c1cc(C(=O)Nc2sc(C(=O)OC(C)C)c(C)c2C#N)c2ccccc2n1,-8.24
2,Cc1nn(Cc2ccc(Cl)cc2)c(C)c1NC(=O)c1noc2c1CCc1ccccc1-2,-0.224
3,Cc1cc2c(NCc3ccccc3)ncnc2s1,-0.667
4,COc1ccc(CCNc2ncnc3sc(C)cc23)cc1OC,-0.71
5,CC(C)C(C)NC(=O)COc1ccc(Sc2ccc(OCC(=O)NC(C)C(C)C)cc2)cc1 (stereo not given),-0.802
6,COc1ccc(/C=C2/SC(=S)NC2=O)cc1OCc1ccccc1,-11.5
7,CC(=O)c1ccc(N2CCN(C(=S)Nc3ccc(Oc4ccccc4)cc3)CC2)cc1,-1.07
8,O=C(COc1ccc(Cl)cc1Cl)Nc1ccc(C(=O)Nc2ccccc2C(=O)O)cc1,-4.74
9,O=[N+]([O-])c1ccc(NC(=S)NCc2ccc(F)cc2)cc1,-9.76
10,C=CCN1C(=O)C(Cc2ccc(OC)cc2)S/C1=N/N=C/c1ccco1 (stereo not given),2.46
11,O=[N+]([O-])c1ccc(S(=O)(=O)c2ccccc2)nc1,-8.08
12,Cc1ccc2nc(NC(=O)C3CCN(S(=O)(=O)c4cc([N+](=O)[O-])ccc4Cl)CC3)sc2c1,-2.06
13,Cc1ccc(C)c(C(=O)OCC(=O)Nc2cccc(S(=O)(=O)N3CCCCC3)c2)c1,-4.33
14,COc1ccc(OC)c2c1C(=O)C(Cl)=C(Cl)C2=O,-19.3
15,Cc1cc(C)c(S(=O)(=O)c2c(C)cccc2C)c(Cl)n1,-1.36
16,O=S(=O)(/N=C(/Nc1cccc2ccccc12)c1ccccc1)c1cccs1,0.846
17,O=C1NC(=S)N(C(=O)c2ccc(F)cc2)/C1=C/c1ccccc1,-4.61
18,CCOC(=O)c1sc(NC(=O)c2cc(-c3ccccc3C)nc3ccccc23)c(C#N)c1C,-2.33
19,O=C(c1cc(COc2cccc3cnccc23)on1)N1CCCC(CCCO)C1 (stereo not given),-1.72
20,Fc1ccc(/C=C2\CCCC3=C2Nc2ncnn2C3c2ccc(F)cc2)cc1 (stereo not given),0.901
21,O=[N+]([O-])c1cc(Br)c(O)c(/C=N/Nc2nnnn2-c2cccc3ccccc23)c1,-0.201
22,COc1ccc(N2CCN(C(=O)c3ccccc3N(C)S(=O)(=O)c3ccccc3)CC2)cc1,-0.792
23,O=C(CSc1nc(-c2ccc(Cl)cc2)cs1)Nc1cccc([N+](=O)[O-])c1,-11.1
24,O=C(NCc1ccc2c(c1)OCO2)C12CN(Cc3ccccc3)CC1C(c1cccc([N+](=O)[O-])c1)=NO2 (stereo not given),4.74
25,Cc1nn(CCCC(=O)Nc2cc(Oc3ccccc3)cc([N+](=O)[O-])c2)c(C)c1[N+](=O)[O-],-1.09
